From PubChem
DRD3 antagonist – qHTS of D3 Dopamine Receptor Antagonist: qHTS; D(3) dopamine receptor (Homo sapiens), P35462; D3R cells, DiscoveRx beta-arrestin luminescence, antagonist mode; active compounds read low; 360,000 tested, 2.5% active; max response, negative = inhibition, %; in the data active means max response below about -50%; inconclusive means no clear call, values can overlap the other calls; further: on the % scale 0 is the no-effect control and ±100 the full control effect
Target sequence (P35462 whole entry, looked up): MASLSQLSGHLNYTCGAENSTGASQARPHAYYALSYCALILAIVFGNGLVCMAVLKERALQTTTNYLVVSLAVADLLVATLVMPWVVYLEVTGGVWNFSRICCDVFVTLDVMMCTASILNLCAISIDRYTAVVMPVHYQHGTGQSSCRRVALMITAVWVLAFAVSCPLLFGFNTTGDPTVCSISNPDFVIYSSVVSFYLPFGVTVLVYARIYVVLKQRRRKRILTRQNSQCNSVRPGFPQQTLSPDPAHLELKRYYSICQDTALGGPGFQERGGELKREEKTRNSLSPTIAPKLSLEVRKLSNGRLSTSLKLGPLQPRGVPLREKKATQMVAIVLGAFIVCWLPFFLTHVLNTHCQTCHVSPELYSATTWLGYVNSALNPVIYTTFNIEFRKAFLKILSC
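Cells plated overnight at 1500 cells/well, then exposed to library compounds with dopamine controls for 90 minutes at 37 degrees C. DiscoveRx reagent added for 30–60 minutes at room temperature; luminescence read, quantitative HTS format.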
D3 ag – qHTS of D3 Dopamine Receptor Agonist: qHTS; D(3) dopamine receptor (Homo sapiens), P35462; D3R DiscoveRx beta-arrestin cells, luminescence, 90 min; max activation, %; 410,000 tested, 0.58% active; in the data active means max activation above about 30%; further: 0% is about no effect
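Cells at 1500/well, incubated overnight, then treated with pinned compounds (dopamine as control) for 90 min at 37 degrees C. DiscoveRx reagent added for 30 - 60 minutes at room temperature; luminescence read.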
MmCpn inh – Inhibitors of TCP-1 ring complex (TRiC) of Methanococcus maripaludis (MmCpn): qHTS. Chaperonin Mm-Cpn (Methanococcus maripaludis). purified Mm-Cpn ATPase, ADP Transcreener TR-FRET. Potency, µM (series often up to 76.9 µM), for inactives: at the top dose activity, negative = inhibition, actives largely listed as inhibitors. 330,000 tested, 0.031% active. AID 504842, 2011; active means well fitted inhibition curve with a large enough effect; inconclusive means small, poorly fitted or top-dose-only effect; further: potency means the concentration at half of the fitted maximal effect; on the % scale 0 is the no-effect control and ±100 the full control effect; nearly all actives have a fitted effect of over 80% in size
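ATPase turnover read by TR-FRET ADP competition (Eu cryptate antibody/ADP-d2, 665/590 nm): 10uM ATP final, 25nM Mm-CPN final, 30 min 37degC after 10-min compound preincubation, pH 7.4 Tris/KCl/MgCl2/DTT buffer.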
PTAP TSG101 blk – qHTS Assay for Iinhibitors of HIV-1 Budding by Blocking the Interaction of PTAP/TSG101; Tumor susceptibility gene 101 protein (Homo sapiens), Q99816; Fluorescence polarization, FITC-PTAP peptide / Tsg101 binding; Potency, µM (highest dose often 115 µM), inactives show at the highest dose activity change, negative = inhibition, actives largely listed as inhibitors; 340,000 tested, under 10 active; AID 493005, 2010; active means well fitted inhibition curve with a large enough effect in the main read-out, with a control signal flat, not every such curve was filed as active; inconclusive means small, poorly fitted or top-dose-only effect, or effect the other way, or a change in a side signal; inactive means no such curve, though single readings can be large or run the other way; further: potency means the concentration at half of the fitted maximal effect; % of control where 0% means no effect
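Fluorescence anisotropy tracks displacement of a FITC-tagged PTAP peptide (50 nM) from the Tsg101 binding domain (10 uM), following a 20 min room-temperature incubation at pH 7.5.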
Rango release inh – qHTS Assay for Inhibitors of RanGTP induced Rango (Ran-regulated importin-beta cargo) - Importin beta complex dissociation; Biochemical FRET Rango-importin beta, RanGTP-induced dissociation; Potency, µM (titrated, usually from 46.1 µM), without a hit: at the highest dose activity change, negative = inhibition; Snurportin-1 (Homo sapiens) + GTP-binding nuclear protein Ran (Homo sapiens) + Importin …; AID 540253, 2011; 340,000 tested, 0.071% active; further: potency means the concentration at half of the fitted maximal effect; % of control where 0% means no effect; nearly all actives have a fitted effect of over 45% in size
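Rango (0.1 uM)–importin beta (0.25 uM) complex; RanGTP-RCC1 trigger; 45 min RT; CFP/YFP FRET read.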
Rango complex inh – qHTS Assay for Inhibitors of Rango (Ran-regulated importin-beta cargo) - Importin beta complex formation; Rango CFP/YFP FRET sensor + importin beta, 45 min; Potency, µM (top dose mostly 92.2 µM), for inactives: top-dose inhibition of complex formation; 340,000 tested, 0.031% active; AID 540263, 2011;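 further: potency means the concentration at half of the fitted maximal effect; 0% = DMSO wells and 100% = buffer wells lacking importin beta; nearly all actives have a fitted effect of over 15% in size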
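FRET biosensor (snurportin 1 IBB flanked by EYFP and cerulean), 50 nM, with compound 5 min, then 0.125 microM importin beta in PBS, 1 mM DTT, 0.02% Tween-20, 0.1% BSA. CFP/YFP ratio read after 45 min at room temperature; pre-read flags interference.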
Active calls of the source: *. Hits are enriched below; roughly 2.9% of the tested compounds scored in any of these assays. Unless noted, the call rests on the fitted dose curve.

Screening COc1ccc(NCc2ccsc2)cc1 returned DRD3 antagonist 8, D3 ag 8, MmCpn inh -4%, PTAP TSG101 blk -8%, Rango release inh -7% and Rango complex inh 0%.
For COc1cc(OC)cc(C(=O)Nc2nc(-c3nnn(-c4ccc(F)c(Cl)c4)c3C)ns2)c1 the results were D3 ag -10.
`COc1cc2c(cc1O)CCN[C@]21CS[C@@H]2c3c(OC(C)=O)c(C)c4c(c3[C@H](COC1=O)N1[C@@H]2[C@H]2c3c(cc(C)c(OC)c3O)C[C@@H]([C@@H]1O)N2C)OCO4` gave D3 ag -14.
CN(C(=O)CSc1nc2ccc(NC(=O)c3ccccc3)cc2s1)c1ccccc1 was read as D3 ag -4.
`CCOC(=O)C1(CCOC)CCN(Cc2ccncc2)CC1` gave DRD3 antagonist 9, D3 ag -3, MmCpn inh 1%, PTAP TSG101 blk -1%, Rango release inh inconclusive and Rango complex inh 0%.
Screening C/C(=N\NS(=O)(=O)c1ccc(C)c([N+](=O)[O-])c1)c1cc2ccccc2o1 returned DRD3 antagonist -70*, D3 ag -8, MmCpn inh 1%, PTAP TSG101 blk -5%, Rango release inh -1% and Rango complex inh 3%.
Screening CCOC(=O)c1cnc2cc(-c3ccc(OCC)cc3)nn2c1-c1ccccc1 returned D3 ag 36*.
`CCCCCCc1cc2cc(C(=O)OCC)c(=O)oc2cc1O` gave DRD3 antagonist 5, D3 ag 4, MmCpn inh -15%, PTAP TSG101 blk -7%, Rango release inh inconclusive and Rango complex inh inconclusive.
CC1(C)C2CCC1(CS(=O)(=O)N1CCOCC1)C(=O)C2 (stereo unspecified) was read as DRD3 antagonist 15, D3 ag 36*, MmCpn inh 0%, PTAP TSG101 blk -5%, Rango release inh 1% and Rango complex inh -3%.
Oc1ccc(C=NNC(=S)Nc2ccc(F)cc2)c(O)c1 was read as DRD3 antagonist 27, D3 ag 33*, PTAP TSG101 blk -5%, Rango release inh inconclusive and Rango complex inh inconclusive.
`C[C@]12c3[nH]c4ccc(Cl)cc4c3CCN1C(=O)[C@@H](CC(=O)NCC13CC4CC(CC(C4)C1)C3)C[C@@H]2C(=O)N1CCOCC1` gave DRD3 antagonist -50*, D3 ag -23, MmCpn inh 0%, PTAP TSG101 blk -2%, Rango release inh 16% and Rango complex inh 1%.
Screening CN(C)c1ccc(/C=C/c2ccc3ccccc3n2)cc1 returned DRD3 antagonist 13, D3 ag -1, MmCpn inh -6%, PTAP TSG101 blk -5%, Rango release inh inconclusive and Rango complex inh inconclusive.
`Cc1ccccc1N1CCN(C2CCCN(C(=O)CCC3(C)CC3)C2)CC1` (stereo unspecified) gave DRD3 antagonist -64*, D3 ag -7, MmCpn inh -3%, PTAP TSG101 blk 0%, Rango release inh 7% and Rango complex inh 0%.
Screening Clc1cccc(N2CCN(c3ncnc4c3nc3n4CCCCC3)CC2)c1 returned D3 ag 1.
O=C(O)CCCN1C(=O)C2C3CCC(C3)C2C1=O (stereo unspecified) was read as DRD3 antagonist -73* and D3 ag 3.
